CYP2C9 activ = CYP2C9 (human) activation; recombinant CYP2C9, luciferin-H conversion, luminescence; active compounds read high; factor 1 = untreated enzyme, 0 = blocked; activation factor at 5 µM; hit rate 1.4% among 96,000; AID 1024;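 active = activation factor of 2 or more for CYP2C9 at a 5 µM dose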;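 also: 0 = sulfaphenazole-blocked wells and 1 = vehicle-only wells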
CYP2C9 inh = human CYP2C9 inhibition | inhibition, % at 5 µM | hit rate 20% among 96,000 | AID 777 | CYP2C9 Supersomes, luciferin-H conversion, luminescence | P11712;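 active = blocking of liver enzyme CYP2C9 beyond about 50% at 5 µM, limit read from the data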
CYP2C19 inhib = inhibitors of human CYP2C19; P33261; CYP2C19 Supersomes, luciferin-H EGE luminescence, 30 min; inhibition, % at 5 µM; hit rate 21% among 96,000; AID 778;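 active = CYP2C19 inhibition above a set limit at 5 µM in the primary screen, cut at about 50% in these data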;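 also: plate controls were negative control wells for no effect and 2.5 mM tranylcypromine positive control for full effect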
Target sequence (P33261 whole entry, looked up): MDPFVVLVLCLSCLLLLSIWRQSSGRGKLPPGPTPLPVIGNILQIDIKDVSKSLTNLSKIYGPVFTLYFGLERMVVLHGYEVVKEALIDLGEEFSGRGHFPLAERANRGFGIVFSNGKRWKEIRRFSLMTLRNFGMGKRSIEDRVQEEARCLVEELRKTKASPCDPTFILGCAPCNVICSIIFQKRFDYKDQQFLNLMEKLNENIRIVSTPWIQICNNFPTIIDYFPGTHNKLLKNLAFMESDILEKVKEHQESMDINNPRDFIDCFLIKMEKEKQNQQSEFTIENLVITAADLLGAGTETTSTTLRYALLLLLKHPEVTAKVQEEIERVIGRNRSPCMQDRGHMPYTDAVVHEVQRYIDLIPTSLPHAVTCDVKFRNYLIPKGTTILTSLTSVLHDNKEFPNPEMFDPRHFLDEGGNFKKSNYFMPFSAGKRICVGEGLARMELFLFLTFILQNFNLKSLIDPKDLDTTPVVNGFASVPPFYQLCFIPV
PostGolgi ctrl = inhibits growth of the yeast control strain; efflux-deficient yeast background strain, growth absorbance A615, 16 h; inhibition, % at 10 µM; hit rate 5% among 98,000; AID 738
CYP2C19 activ = increases human CYP2C19 enzyme activity; recombinant CYP2C19, luciferin-H EGE luminescence; active compounds read high; 0 = fully inhibited enzyme, 1 = untreated enzyme; P33261; 96,000 tested, under 10 active; activation factor at 5 µM; AID 1025;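 active = activation factor of at least 2 at 5 µM in the primary screen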;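 also: 0 = wells with 2.5 mM tranylcypromine and 1 = vehicle-only wells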
PostGolgi yeast = growth inhibition of a yeast mutant, post-Golgi transport screen; post-Golgi transport phenotypic cell assay; inhibition, % at 10 µM; hit rate 0.9% among 98,000; AID 739;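 also: yeast cells grown in 1536-well plates; yeast grown about 18 h at 30C before absorbance read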
Active calls of the source: *; . = not tested or not shown. Most compounds without a hit are left out; they make up all but 32% or so of the library. Rule as the data show it, unless noted: active = inhibition above about 30%; inactive = the rest.

SMILES	CYP2C9 activ	CYP2C9 inh	CYP2C19 inhib	PostGolgi ctrl	CYP2C19 activ	PostGolgi yeast
Cc1ccc(S(=O)(=O)C(C#N)c2nc3ccccc3nc2N2CC(C)OC(C)C2)cc1C (stereo not given)	0.5	46	1	13	1	15
COCCn1nnnc1CN(CCc1ccccc1)Cc1cc2ccc(C)cc2[nH]c1=O	0.7	31	46	12	0.5	-12
CCOC(=O)c1cnc(-n2nc(C)cc2C)nc1NCc1ccccc1	0.3	68*	37	46*	0.6	4
CCc1cccc(NC(=O)C2CCN(S(=O)(=O)c3cccs3)CC2)c1	1	-4	31	3	0.7	-7
CCN(CC)c1ncnc2sc(C(=O)N3CCN(c4ccc(OC)cc4)CC3)c(C)c12	0.7	31	29	2	0.7	-4
COc1ccc(N(CC(=O)N2CCN(Cc3ccc4c(c3)OCO4)CC2)S(C)(=O)=O)cc1OC	.	.	.	3	.	-6
Cc1ccc(C2NC(=O)c3c(sc4c3CCN(C)C4)N2)o1 (stereo not given)	0.8	21	8	-1	0.9	32*
COCCCNC(=O)c1cn(C)c(=O)c2cc(OC)c(OC)cc12	1	-1	-10	-5	1.1	-5
CCn1c2ccccc2c2cc(NS(=O)(=O)c3ccc(C)cc3)ccc21	0.1	86*	54*	28	0.5	-27
Cc1ccc2[nH]c(=O)c(CN(CC3CCCO3)C(=O)c3ccco3)cc2c1 (stereo not given)	0.9	5	12	.	0.9	.
CCC1Oc2ccccc2N(CC(=O)NCCCN2CCCCC2CC)C1=O (stereo not given)	1	-5	-1	6	1	6
COc1ccc(-c2nn(-c3ccccc3)cc2/C=N/n2cnnc2)cc1OC	0.5	46	80*	25	0.2	0
Cc1ccc(-c2noc(CN(C(=O)CCCCCN3C(=O)c4ccccc4C3=O)C(C)C)n2)cc1	0.1	91*	96*	24	0	-4
COc1ccc(CNC(=O)COC(=O)c2n[nH]c3ccccc23)cc1	0.5	48	46	23	0.5	11
CCOC(=O)c1c(NC(=O)Cn2nnc(-c3ccc(Cl)cc3)n2)sc(C)c1C	0.8	18	7	-5	0.9	-9
O=C(CN1C(=O)NC2(CCCc3ccccc32)C1=O)N1CCN(C(=O)c2ccco2)CC1 (stereo not given)	0.9	6	0	-6	1	-2
O=[N+]([O-])c1nn(-c2ccc3c(c2)OCCO3)n(O)c1=NCc1ccccc1Cl	0.7	29	23	44*	0.8	0
O=C(COC(=O)C1(c2ccc(F)cc2)CCCC1)NC1CC1	0.8	17	55*	20	0.4	2
COc1ccc(CN2C(=O)[C@@H]3C(c4ccccc4Cl)=NO[C@@H]3C2=O)cc1	0.3	70*	87*	5	0.1	3
COc1ccc(-c2c3c(nc4sc(C(=O)Nc5cc(C)on5)c(N)c24)CCC3)cc1	0.5	51*	27	16	0.7	-2
CCNc1nc(NC(C)CC)nc(Oc2ccc(=O)[nH]n2)n1 (stereo not given)	1	4	50*	6	0.5	7
COc1ccc(C2C3=C(CC(c4ccco4)CC3=O)Nc3ccccc3N2C(C)=O)cc1 (stereo not given)	0.2	81*	48	23	0.5	18
Cc1ccc(NS(=O)(=O)c2ccc3c(c2)oc(=O)n3C)cc1F	0.2	76*	56*	4	0.4	-3
CCCCSc1nc(SCC(=O)NCc2ccco2)c2c3c(sc2n1)COC(C)(CC)C3 (stereo not given)	0.5	51*	13	-11	0.9	0
CCCNS(=O)(=O)c1ccc(CCC(=O)NCc2ccco2)cc1	0.8	20	-7	6	1.1	-1
SMILES	CYP2C9 activ	CYP2C9 inh	CYP2C19 inhib	PostGolgi ctrl	CYP2C19 activ	PostGolgi yeast
O=C(c1cccs1)N1CCc2ccccc21	1	-4	15	-4	0.9	11
Cc1sc2ncnc(OCC(=O)N3CCN(S(=O)(=O)c4ccc(Cl)cc4)CC3)c2c1C	0.2	83*	75*	16	0.3	0
Cc1nc2ccccc2c(=O)n1N	0	97*	77*	6	0.2	-4
O=C(COC(=O)c1ccc(S(=O)(=O)NCc2ccco2)cc1)NCCC1=CCCCC1	1	-3	-22	12	1.2	-1
CCOC(=O)c1c(N)sn(-c2ccccc2C)c1=S	0.4	62*	28	10	0.7	-36
O=C(NC1CCCCC1)N(Cc1cc2cc3c(cc2[nH]c1=O)OCCO3)CC1CCCO1 (stereo not given)	0.9	15	10	5	0.9	7
Cc1ccc(NC2=C(Cl)C(=O)OC2OC(=O)c2ccco2)cc1 (stereo not given)	0.1	91*	50*	6	0.5	-1
COC(=O)CSc1nc(N)c(C#N)c(-c2ccco2)c1C#N	0.8	15	-7	32*	1.1	-5
CCCCC1(C)Nc2ccccc2-c2nc3ccccc3n21 (stereo not given)	0.4	57*	81*	3	0.2	6
CC(C)(C)c1cc(Br)ccc1OCC(=O)Nc1ncn[nH]1	0.7	34	54*	30*	0.5	7
C/C(=N/NS(=O)(=O)c1ccc(F)cc1)c1ccc(NC(=O)c2ccc(C)o2)cc1	0.1	95*	45	-6	0.5	0
Cc1nn(CCC(=O)NNC(=S)NCC(C)C)c(C)c1Br	0.1	91*	63*	2	0.4	7
CCOC(=O)C1CCN(S(=O)(=O)C(F)(F)c2nc3ccccc3s2)CC1	0.4	65*	95*	19	0	-2
NC(=O)c1cn(-c2ccccc2)nc1-c1cc2ccccc2oc1=O	1.1	-8	-7	13	1.1	4
O=C1CC(c2ccc(S(=O)(=O)Nc3cc(C(F)(F)F)cc(C(F)(F)F)c3)cc2)CN1 (stereo not given)	0.2	79*	38	9	0.6	-4
COC(=O)CN(c1ccc2c(c1)OCCO2)S(=O)(=O)c1ccccc1	0.4	64*	84*	6	0.2	1
COC(=O)c1[nH]c2ccccc2c1NC(=O)CN1CCN(Cc2ccc3c(c2)OCO3)CC1	0.6	41	51*	-2	0.5	6
COC(=O)c1ccc(NC(=O)Cc2ccc(C)cc2)cc1	0.8	24	0	-4	1	-6
COc1ccc(CCN(CC(=O)NC2CCCC2)C(=O)CCC(=O)Nc2cc(C)on2)cc1OC	0.7	30	6	-3	0.9	14

Screens (PubChem BioAssay)
